Test systems include T-47D breast; BT-549 breast; MDA-MB-435 melanoma; SW-620 colon; MCF7 breast; HCT-116 colon; HCC-2998 colon; KM12 colon.
What all share (test): NCI-60 one-dose screen, 48 h (100 = growth as untreated, 0 = no growth, -100 = all killed)
Details in all cases: 10 µM unless noted

Compounds without any hit were thinned out: in the full panel of roughly 83,000, 20% have a hit.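 Assay: single dose, 48 h. Readout: percent growth (0 = no net growth; negative = cell death). Active: <10.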 A number with no mark means an inactive call. Calls of active or inactive are those of the source.

Turning to `CNc1ccc(-c2cc(=O)oc3ccc(Cl)cc23)cc1`, the growth is 66.8% in the test with T-47D breast; 21.8% in the test with BT-549 breast; -11.5% (active) in the test with MDA-MB-435 melanoma; 23.3% with SW-620 colon; 18.3% in the test on MCF7 breast; 10% in the test with HCT-116 colon. Also, the growth in the test on HCC-2998 colon is 31.6%; in the test with KM12 colon, 15%.

Regarding `O=C(O)c1ccc(NC(=O)c2ccc(-c3cccc([N+](=O)[O-])c3)o2)cc1`, the growth in the test with T-47D breast is 102%; in the test with BT-549 breast, 107%; in the test on MDA-MB-435 melanoma, 100%; in the test on SW-620 colon, 96%; with MCF7 breast it was 89.8%; in the test on HCT-116 colon it was 105%. Moreover, the growth in the test with HCC-2998 colon is 99.3%; in the test with KM12 colon, 99.5%.

On to `COc1cccc(NC(=O)c2sc3nc(C)c(C(C)=O)cc3c2N)c1`, for which the growth in the test on T-47D breast is 54%; in the test on BT-549 breast, 53.7%; in the test on MDA-MB-435 melanoma, -41.1% (active); in the test on SW-620 colon, 39.3%; in the test on MCF7 breast, 30.1%; in the test with HCT-116 colon, 37.8%. Moreover, the growth in the test on HCC-2998 colon is 54.5%; in the test on KM12 colon, 37.8%.

In the case of `CCOC(=O)c1c(CN2CCN(C)CC2)nc2ccc(Cl)cc2c1-c1ccccc1`, the growth in the test with T-47D breast was 74.3%; in the test on BT-549 breast it was 58.5%; in the test on MDA-MB-435 melanoma, 53.5%; with SW-620 colon, 94.8%; with MCF7 breast, 47.6%; in the test on HCT-116 colon, 63.7%. In addition, the results for the growth in the test on HCC-2998 colon and in the test with KM12 colon were -0.061% (active) and 76.2%, respectively.

For the compound `COc1cc(-c2nc3ccccc3[nH]2)ccc1OCc1nnc(-c2ccc(CC(C)C)cc2)o1`, the growth is 57.2% with T-47D breast; 88.5% in the test with BT-549 breast; 98% in the test with MDA-MB-435 melanoma; 103% in the test with SW-620 colon; 79.6% in the test with MCF7 breast; 82% with HCT-116 colon. For the same compound, the growth with HCC-2998 colon was 119%; with KM12 colon, 102%.

For `COc1ccc(-n2nc(C)c3c(Nc4ccc(NC(=O)Nc5ccc(Cl)c(C(F)(F)F)c5)cc4)ncnc32)cc1`, the growth in the test with T-47D breast was 1.89% (active); in the test with BT-549 breast, 17.2%; in the test on MDA-MB-435 melanoma it was -9.88% (active); with SW-620 colon, 14.3%; in the test on MCF7 breast, 1.4% (active); in the test on HCT-116 colon, 7.03% (active). Further, the growth with HCC-2998 colon is 15.6%; in the test with KM12 colon, 6.08% (active).

As for `CC(=O)Oc1ccc(Cl)cc1CN(C(C)=O)C1CCCCC1`, the growth in the test on T-47D breast was 104%; in the test with BT-549 breast it was 107%; in the test with MDA-MB-435 melanoma, 115%; in the test on SW-620 colon, 105%; in the test on MCF7 breast, 97.6%; in the test on HCT-116 colon, 102%. In addition, the growth was 99.4% in the test with HCC-2998 colon and 112% in the test on KM12 colon.

With `CN(Cc1cc(Cl)cc(Cl)c1O)Cc1cc(Cl)cc(Cl)c1O`, the growth in the test with T-47D breast is 76.4%; with BT-549 breast it was 86.4%; with MDA-MB-435 melanoma it was 68.2%; in the test on SW-620 colon it was 73.2%; in the test on MCF7 breast, 67.6%; in the test with HCT-116 colon, 58.9%. Besides, the growth with HCC-2998 colon was 83.5%; with KM12 colon, 74.8%.

For the compound `N#CN1CCC[C@H]1C(=O)N1CCc2c(-c3[nH]nc4ncccc34)cccc21`, the growth in the test on T-47D breast was 13%; with BT-549 breast, -37.6% (active); in the test with MDA-MB-435 melanoma, -61.6% (active); in the test on SW-620 colon, 15.1%; with MCF7 breast it was 5.76% (active); in the test with HCT-116 colon it was -19.6% (active). For the same compound, the growth was -6.99% (active) in the test on HCC-2998 colon and -14% (active) in the test with KM12 colon.

As to `CSc1nc2c(c(=O)[nH]1)C1(C(=O)Nc3ccccc31)c1c(nc(SC)[nH]c1=O)N2`, the growth in the test with T-47D breast was 111%; in the test on BT-549 breast, 107%; in the test with MDA-MB-435 melanoma, 104%; with SW-620 colon, 99.1%; in the test with MCF7 breast, 102%; with HCT-116 colon, 106%. In addition, the growth in the test with HCC-2998 colon was 104%; in the test with KM12 colon, 103%.

In the case of `CCNC(=O)Oc1ccc(/C(=C(\C)c2ccc(Cl)cc2)c2ccc(OCCN(CC)CC)cc2)cc1`, the growth is 25.5% in the test with T-47D breast; 68.8% in the test on BT-549 breast; 25% in the test with MDA-MB-435 melanoma; 2.28% (active) with SW-620 colon; 16.5% with MCF7 breast; 38.6% in the test with HCT-116 colon. The results for the growth in the test with HCC-2998 colon and with KM12 colon were 51% and 37.5%, respectively.

On to `Cc1ccc2oc(=O)cc(C3c4ccc([nH]4)C(c4cc(=O)oc5ccc(C)cc45)c4ccc([nH]4)C(c4cc(=O)oc5ccc(C)cc45)c4ccc([nH]4)C(c4cc(=O)oc5ccc(C)cc45)c4ccc3[nH]4)c2c1` (stereo not given), for which the growth with T-47D breast is -28.5% (active); in the test with BT-549 breast, -49.8% (active); with MDA-MB-435 melanoma it was -76.1% (active); with SW-620 colon it was -7.64% (active); in the test on MCF7 breast, -20.9% (active); with HCT-116 colon, -78.9% (active). Also, the results for the growth with HCC-2998 colon and in the test with KM12 colon were -68.9% (active) and -73.9% (active), respectively.

Regarding `CSc1nc(NCCO)c(C#N)c(-c2cccc([N+](=O)[O-])c2)n1`, the growth is 94.1% in the test with T-47D breast; 96.6% in the test on BT-549 breast; 99.8% in the test with MDA-MB-435 melanoma; 101% in the test on SW-620 colon; 91.4% in the test with MCF7 breast; 96.1% in the test with HCT-116 colon. The growth in the test on HCC-2998 colon is 102%; with KM12 colon, 98.3%.

`O=C(Nc1ccc(Cl)cc1)c1cc2cc(F)ccc2cc1O`: the growth is -7.01% (active) in the test on T-47D breast; 1.77% (active) in the test with BT-549 breast; 10.5% in the test on MDA-MB-435 melanoma; 15.5% in the test with SW-620 colon; 7.1% (active) in the test on MCF7 breast; 12.3% with HCT-116 colon. Besides, the growth in the test with HCC-2998 colon was 27.8%; in the test on KM12 colon, 12.3%.

As to `O=C(N/N=C/c1c[nH]c2ccccc12)c1cc(-c2ccccc2)on1`, the growth in the test with T-47D breast is 77.2%; with BT-549 breast it was 90.3%; in the test with MDA-MB-435 melanoma, 94.8%; with SW-620 colon, 102%; in the test with MCF7 breast, 79.1%; in the test on HCT-116 colon it was 90.6%. Moreover, the growth was 92.9% with HCC-2998 colon and 92.3% in the test with KM12 colon.

The values above are taken from PubChem BioAssay (NCI).
